Measured values: the supplement of paper PMC10849652
Of roughly 8,800 targets only a part is listed; those with a hit were picked by preference. About 0.5% of all pairs of compound and target were hits.

Experiments:
Test in all cases: log2 fold change, soluble protein after heating vs DMSO (PISA); higher = thermal stabilisation; K562 lysate, 10 uM; active = over 0.2 and 3.5 SD of the protein, either way, in both replicates (recomputed)
[1] = compound: CCCS(=O)(=O)Nc1ccc(F)c(C(=O)c2c[nH]c3ncc(-c4ccc(Cl)cc4)cc23)c1F [vemurafenib]
Outline: (§1)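 Log-two fold change in thermal stability relative to solvent controls is reported from duplicates. For each sample, crude K562 extract from dounce-homogenised pellets in PBS pH 7.4 with 1 mM MgCl2, at 1 mg/mL protein, was treated with 10 μM compound for 30 min. Aliquots heated for 3 min across 48°C-58°C were pooled, brought to 0.5% NP-40 at 4°C and cleared at 21,000xg for 90 min. The supernatant was quantified by TMTpro 16plex LC-MS/MS with channel sums equalised.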

[2] = compound: CCCS(=O)(=O)Nc1ccc(F)c(C(=O)c2c[nH]c3ncc(Cl)cc23)c1F
Outline: as §1

[3] = compound: CCN(CCCOc1ccc2c(Nc3cc(CC(=O)Nc4cccc(F)c4)[nH]n3)ncnc2c1)CCOP(=O)(O)O [barasertib]
Outline: as §1

[4] = compound: CC[C@@H]1C(=O)N(C)c2cnc(Nc3ccc(C(=O)NC4CCN(C)CC4)cc3OC)nc2N1C1CCCC1
Outline: as §1

[5] = compound: CC[C@@H]1C(=O)N(C)c2cnc(Nc3ccc(C(=O)N[C@H]4CC[C@H](N5CCN(CC6CC6)CC5)CC4)cc3OC)nc2N1C(C)C [volasertib]
Outline: as §1

[6] = compound: CCn1c(C(=O)N(C2CC2)C2CC2)cc2c3c(ncn3C)c(Nc3cc(C)n(C)n3)nc21
Outline: as §1

[7] = compound: CCn1cc(-c2ccnc3[nH]c(-c4cccc(CN(C)C)c4)cc23)c(-c2ccc(NC(=O)N(C)C)cc2)n1
Outline: as §1

[8] = compound: CN1CCC(CNc2ccc3ncc(-c4cccc(OC(F)(F)F)c4)n3n2)CC1
Outline: as §1

[9] = compound: CN1CCN(CCOc2cc(OC3CCOCC3)c3c(Nc4c(Cl)ccc5c4OCO5)ncnc3c2)CC1 [saracatinib]
Outline: as §1

[10] = compound: CN1CCN(c2nc(C3=C(c4c[nH]c5ccccc45)C(=O)NC3=O)c3ccccc3n2)CC1 [sotrastaurin]
Outline: as §1

[11] = compound: CN1CC[C@H](c2c(O)cc(O)c3c(=O)cc(-c4ccccc4Cl)oc23)[C@H](O)C1 [alvocidib]
Outline: as §1

[12] = compound: CN1CCc2c(c3ccccc3n2Cc2ccc(C(=O)NO)cc2)C1 [Tubastatin A]
Outline: as §1

[13] = compound: CNC(=O)C1=CC=CC=C1NC2=NC(=NC=C2Cl)NC3=C(C=C(C=C3)N4CCOCC4)OC
Outline: as §1

[14] = compound: CNC(=O)c1ccc(Nc2ncc(C(F)(F)F)c(NCc3nccnc3N(C)S(C)(=O)=O)n2)cc1 [defactinib]
Outline: as §1

[15] = compound: CNc1nc(-c2ccc3c(N)n[nH]c3c2)cc(N2C[C@@H](C(=O)NC3CCCCC3)CC[C@H]2C)n1
Outline: as §1

[16] = compound: COC(=O)N[C@@H](C)CNc1nccc(-c2cn(C(C)C)nc2-c2cc(Cl)cc(NS(C)(=O)=O)c2F)n1 [encorafenib]
Outline: as §1

[17] = compound: COC(=O)[C@H](CCSC)NC(=O)C1=C(C=C(C=C1)NC[C@H](CS)N)C2=CC=CC=C2
Outline: as §1

[18] = compound: COc1cc(Nc2ncc3c(n2)-c2ccc(Cl)cc2C(c2c(F)cccc2OC)=NC3)ccc1C(=O)O [alisertib]
Outline: as §1

[19] = compound: COc1cc2nc(-c3cc(F)ccc3O)nc(N[C@@H]3CNC[C@H]3C(C)(C)O)c2cc1OC
Outline: as §1

[20] = compound: COc1cc2ncnc(Nc3ccc(F)c(Cl)c3)c2cc1OCCCN1CCOCC1 [gefitinib]
Outline: as §1

Measured: log2 fold change

TBL3 (UniProt Q12788)
Sequence of UniProt Q12788 (Q12788 whole entry, looked up): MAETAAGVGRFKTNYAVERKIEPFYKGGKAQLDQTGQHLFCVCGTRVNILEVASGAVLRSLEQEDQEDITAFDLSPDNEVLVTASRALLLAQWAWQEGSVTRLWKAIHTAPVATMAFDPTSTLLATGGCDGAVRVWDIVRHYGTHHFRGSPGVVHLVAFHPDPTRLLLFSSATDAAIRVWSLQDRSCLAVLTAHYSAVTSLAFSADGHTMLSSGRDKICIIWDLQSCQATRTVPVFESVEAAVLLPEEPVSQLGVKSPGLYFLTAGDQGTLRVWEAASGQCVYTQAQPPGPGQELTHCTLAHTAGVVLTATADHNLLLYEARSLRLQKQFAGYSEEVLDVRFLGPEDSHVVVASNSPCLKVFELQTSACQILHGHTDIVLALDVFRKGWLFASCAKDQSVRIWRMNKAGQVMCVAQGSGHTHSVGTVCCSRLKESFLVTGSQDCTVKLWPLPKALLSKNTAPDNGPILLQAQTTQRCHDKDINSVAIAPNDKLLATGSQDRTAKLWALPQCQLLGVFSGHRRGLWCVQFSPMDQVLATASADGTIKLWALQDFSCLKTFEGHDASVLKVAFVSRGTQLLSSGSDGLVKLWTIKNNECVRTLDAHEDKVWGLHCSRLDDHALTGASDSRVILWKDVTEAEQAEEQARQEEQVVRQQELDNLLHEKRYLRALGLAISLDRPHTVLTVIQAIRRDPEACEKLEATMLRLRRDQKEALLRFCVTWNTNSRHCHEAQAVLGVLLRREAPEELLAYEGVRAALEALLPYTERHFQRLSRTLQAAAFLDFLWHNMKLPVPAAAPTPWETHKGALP
inactive: [1] 0.02 | [2] 0.003 | [3] 0.042 | [4] -0.018 | [5] -0.006 | [6] 0.004 | [7] -0.005 | [8] -0.012 | [9] 0.026 | [10] 0.009 | [11] -0.019 | [12] -0.08 | [13] 0.014 | [14] 0.016 | [15] 0.01 | [16] -0.021 | [17] 0.072 | [18] 0.015 | [19] 0.006 | [20] -0.123

TUBGCP2 isoform 4 (UniProt Q9BSJ2)
Sequence of UniProt Q9BSJ2 (Q9BSJ2 whole entry, looked up): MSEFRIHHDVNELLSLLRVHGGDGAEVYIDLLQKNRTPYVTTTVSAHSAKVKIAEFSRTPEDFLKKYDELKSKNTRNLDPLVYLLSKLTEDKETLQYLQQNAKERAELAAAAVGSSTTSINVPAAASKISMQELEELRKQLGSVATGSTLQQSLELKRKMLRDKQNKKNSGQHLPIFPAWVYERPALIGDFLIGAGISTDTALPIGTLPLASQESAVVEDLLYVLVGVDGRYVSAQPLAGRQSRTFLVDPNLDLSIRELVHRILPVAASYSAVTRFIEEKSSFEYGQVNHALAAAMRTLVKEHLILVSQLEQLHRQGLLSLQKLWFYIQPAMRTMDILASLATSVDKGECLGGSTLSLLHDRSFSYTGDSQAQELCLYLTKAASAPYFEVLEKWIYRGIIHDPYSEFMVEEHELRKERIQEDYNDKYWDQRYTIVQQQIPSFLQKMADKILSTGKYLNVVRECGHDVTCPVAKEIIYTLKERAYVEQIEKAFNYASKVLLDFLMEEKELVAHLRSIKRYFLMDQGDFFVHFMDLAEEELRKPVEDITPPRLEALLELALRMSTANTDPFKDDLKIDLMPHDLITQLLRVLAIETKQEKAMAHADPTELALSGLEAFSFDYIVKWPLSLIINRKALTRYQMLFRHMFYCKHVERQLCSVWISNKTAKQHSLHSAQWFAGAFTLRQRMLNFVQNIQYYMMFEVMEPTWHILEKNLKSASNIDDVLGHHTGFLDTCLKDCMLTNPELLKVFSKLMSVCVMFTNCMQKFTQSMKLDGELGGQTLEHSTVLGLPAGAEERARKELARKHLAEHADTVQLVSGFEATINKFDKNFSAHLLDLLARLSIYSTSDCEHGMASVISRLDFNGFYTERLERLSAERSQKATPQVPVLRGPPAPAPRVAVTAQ
inactive: [1] 0.02 | [2] 0.01 | [3] 0.027 | [4] 0.001 | [5] -0.049 | [6] 0.021 | [7] 0.078 | [8] -0.064 | [9] -0.035 | [10] 0 | [11] -0.007 | [12] -0.008 | [13] 0.053 | [14] 0.032 | [15] 0.003 | [16] 0.045 | [17] -0.026 | [18] 0.021 | [19] 0.017 | [20] -0.018

TIMM44 (UniProt O43615)
inactive: [1] -0.035 | [2] -0.017 | [3] 0.07 | [4] -0.006 | [5] -0.034 | [6] 0.022 | [7] -0.02 | [8] -0.065 | [9] 0.012 | [10] -0.026 | [11] 0.001 | [12] 0.083 | [13] 0.039 | [14] 0.018 | [15] -0.017 | [16] 0.056 | [17] 0.08 | [18] 0.082 | [19] -0.04 | [20] 0.017

TUBB3 (UniProt Q13509)
inactive: [1] -0.004 | [2] 0.018 | [3] -0.042 | [4] -0.019 | [5] -0.046 | [6] 0.027 | [7] -0.002 | [8] 0.012 | [9] 0.015 | [10] 0.027 | [11] -0.001 | [12] -0.081 | [13] 0.006 | [14] 0.023 | [15] -0.034 | [16] -0.004 | [17] 0.072 | [18] 0.007 | [19] 0.007 | [20] -0.016

TLK1 isoform 2 (UniProt Q9UKI8)
Sequence of UniProt Q9UKI8 (Q9UKI8 whole entry, looked up): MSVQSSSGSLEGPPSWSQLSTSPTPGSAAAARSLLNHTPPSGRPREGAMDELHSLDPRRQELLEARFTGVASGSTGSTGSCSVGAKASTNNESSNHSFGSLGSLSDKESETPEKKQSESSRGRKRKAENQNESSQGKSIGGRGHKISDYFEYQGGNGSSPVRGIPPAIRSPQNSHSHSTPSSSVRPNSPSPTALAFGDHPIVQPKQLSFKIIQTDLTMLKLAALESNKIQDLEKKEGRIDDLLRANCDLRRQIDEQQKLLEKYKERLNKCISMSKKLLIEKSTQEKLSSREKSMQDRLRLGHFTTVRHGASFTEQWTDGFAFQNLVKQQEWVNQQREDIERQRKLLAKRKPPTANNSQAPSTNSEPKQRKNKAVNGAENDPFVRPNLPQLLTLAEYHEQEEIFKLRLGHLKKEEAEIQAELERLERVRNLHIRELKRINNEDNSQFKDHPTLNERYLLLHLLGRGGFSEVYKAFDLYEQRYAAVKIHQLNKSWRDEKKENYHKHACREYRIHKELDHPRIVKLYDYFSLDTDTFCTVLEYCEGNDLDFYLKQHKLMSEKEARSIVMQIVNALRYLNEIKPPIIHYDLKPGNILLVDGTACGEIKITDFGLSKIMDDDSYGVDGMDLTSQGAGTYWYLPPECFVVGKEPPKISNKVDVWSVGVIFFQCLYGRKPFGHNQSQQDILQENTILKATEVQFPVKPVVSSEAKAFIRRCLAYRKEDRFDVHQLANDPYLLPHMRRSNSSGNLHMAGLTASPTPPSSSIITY
active: [10] 0.393
inactive: [1] 0.001 | [2] -0.003 | [3] 0.06 | [4] -0.048 | [5] -0.078 | [6] 0.01 | [7] -0.092 | [8] 0.072 | [9] 0.014 | [11] -0.05 | [12] -0.092 | [13] 0.046 | [14] 0.16 | [15] 0.023 | [16] -0.045 | [17] -0.14 | [18] -0.028 | [19] 0.05 | [20] 0.01

TRIP12 isoform 2 (UniProt Q14669)
Sequence of UniProt Q14669 (Q14669 whole entry, looked up): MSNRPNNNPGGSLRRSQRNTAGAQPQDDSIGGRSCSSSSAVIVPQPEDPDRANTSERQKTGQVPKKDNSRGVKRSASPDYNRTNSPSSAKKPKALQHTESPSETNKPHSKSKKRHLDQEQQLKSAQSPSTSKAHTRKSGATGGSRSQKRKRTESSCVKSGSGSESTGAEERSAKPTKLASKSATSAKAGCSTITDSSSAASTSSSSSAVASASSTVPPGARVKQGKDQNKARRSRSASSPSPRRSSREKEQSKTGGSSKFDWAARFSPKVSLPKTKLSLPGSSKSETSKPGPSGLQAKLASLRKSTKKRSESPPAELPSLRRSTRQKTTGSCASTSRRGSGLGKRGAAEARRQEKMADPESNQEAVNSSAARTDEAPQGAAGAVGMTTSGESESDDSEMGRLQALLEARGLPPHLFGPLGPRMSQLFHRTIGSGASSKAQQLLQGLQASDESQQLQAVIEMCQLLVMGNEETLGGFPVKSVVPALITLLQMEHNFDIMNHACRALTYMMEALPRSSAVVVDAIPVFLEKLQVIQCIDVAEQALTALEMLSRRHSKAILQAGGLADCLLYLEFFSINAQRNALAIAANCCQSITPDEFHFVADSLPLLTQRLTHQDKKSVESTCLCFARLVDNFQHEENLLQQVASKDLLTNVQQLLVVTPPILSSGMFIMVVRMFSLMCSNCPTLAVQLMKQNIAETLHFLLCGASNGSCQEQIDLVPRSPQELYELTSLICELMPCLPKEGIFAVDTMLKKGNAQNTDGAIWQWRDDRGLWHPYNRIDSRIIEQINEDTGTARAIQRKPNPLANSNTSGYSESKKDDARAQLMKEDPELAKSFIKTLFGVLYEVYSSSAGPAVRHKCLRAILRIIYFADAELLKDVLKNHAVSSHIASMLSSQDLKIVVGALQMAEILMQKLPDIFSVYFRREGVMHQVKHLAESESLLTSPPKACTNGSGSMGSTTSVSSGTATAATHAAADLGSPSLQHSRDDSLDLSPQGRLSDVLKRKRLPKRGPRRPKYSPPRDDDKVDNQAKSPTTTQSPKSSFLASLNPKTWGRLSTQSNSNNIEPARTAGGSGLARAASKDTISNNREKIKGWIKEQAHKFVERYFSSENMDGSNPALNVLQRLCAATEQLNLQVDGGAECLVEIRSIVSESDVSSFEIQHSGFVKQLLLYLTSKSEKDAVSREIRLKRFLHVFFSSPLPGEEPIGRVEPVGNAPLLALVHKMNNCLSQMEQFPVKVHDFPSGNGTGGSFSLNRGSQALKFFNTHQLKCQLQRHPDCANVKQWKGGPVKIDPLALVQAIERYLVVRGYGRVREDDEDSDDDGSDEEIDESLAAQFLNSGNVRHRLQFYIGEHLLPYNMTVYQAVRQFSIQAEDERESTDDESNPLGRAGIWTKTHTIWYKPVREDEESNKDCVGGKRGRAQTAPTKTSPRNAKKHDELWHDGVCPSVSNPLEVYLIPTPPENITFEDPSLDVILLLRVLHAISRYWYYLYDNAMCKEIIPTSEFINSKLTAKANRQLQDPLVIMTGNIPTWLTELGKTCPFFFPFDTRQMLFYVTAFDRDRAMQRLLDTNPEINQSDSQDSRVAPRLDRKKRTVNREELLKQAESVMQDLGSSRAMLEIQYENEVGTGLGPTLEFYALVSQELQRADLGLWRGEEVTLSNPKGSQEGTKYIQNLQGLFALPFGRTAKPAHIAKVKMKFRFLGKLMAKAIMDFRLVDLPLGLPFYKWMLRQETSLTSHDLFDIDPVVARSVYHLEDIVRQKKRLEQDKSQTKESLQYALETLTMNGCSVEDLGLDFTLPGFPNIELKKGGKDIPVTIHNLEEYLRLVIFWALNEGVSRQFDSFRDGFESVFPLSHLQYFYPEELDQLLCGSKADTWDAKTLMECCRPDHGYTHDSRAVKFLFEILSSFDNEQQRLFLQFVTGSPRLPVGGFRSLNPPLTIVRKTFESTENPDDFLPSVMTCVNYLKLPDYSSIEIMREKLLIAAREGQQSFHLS
inactive: [1] 0.014 | [2] 0.068 | [3] 0.038 | [4] -0.001 | [5] -0.028 | [6] 0.091 | [7] -0.031 | [8] 0.036 | [9] -0.007 | [10] 0.013 | [11] 0.018 | [12] -0.035 | [13] 0.002 | [14] 0.045 | [15] -0.17 | [16] 0.049 | [17] -0.018 | [18] 0.019 | [19] -0.122 | [20] 0.005

TRNAU1AP (UniProt Q9NX07)
active: [1] -0.335
inactive: [2] 0.007 | [3] 0.059 | [4] 0.062 | [5] -0.041 | [6] 0.04 | [7] -0.264 | [8] 0.031 | [9] 0.027 | [10] -0.027 | [11] -0.059 | [12] -0.08 | [13] 0.015 | [14] -0.192 | [15] -0.039 | [16] 0.045 | [17] 0.034 | [18] 0.098 | [19] -0.007 | [20] -0.019

TUBB6 (UniProt Q9BUF5)
Sequence of UniProt Q9BUF5 (Q9BUF5 whole entry, looked up): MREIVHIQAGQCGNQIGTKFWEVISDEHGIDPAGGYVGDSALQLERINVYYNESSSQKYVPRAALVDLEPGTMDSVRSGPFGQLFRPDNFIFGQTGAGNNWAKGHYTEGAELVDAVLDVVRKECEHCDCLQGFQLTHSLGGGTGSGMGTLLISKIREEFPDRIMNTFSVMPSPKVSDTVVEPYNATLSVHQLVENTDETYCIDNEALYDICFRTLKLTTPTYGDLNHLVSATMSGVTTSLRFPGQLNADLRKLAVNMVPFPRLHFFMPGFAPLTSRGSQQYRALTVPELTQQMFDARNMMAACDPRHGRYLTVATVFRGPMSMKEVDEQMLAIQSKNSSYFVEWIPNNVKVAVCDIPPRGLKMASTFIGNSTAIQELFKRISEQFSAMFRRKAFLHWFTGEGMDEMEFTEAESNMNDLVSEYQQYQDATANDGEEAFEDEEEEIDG
inactive: [1] 0.007 | [2] 0.002 | [3] -0.015 | [4] 0.003 | [5] -0.068 | [6] -0.007 | [7] -0.019 | [8] 0.014 | [9] 0.032 | [10] -0.024 | [11] 0.023 | [12] -0.064 | [13] 0.015 | [14] 0.034 | [15] 0.023 | [16] 0.017 | [17] 0.056 | [18] 0.028 | [19] 0.011 | [20] -0.024
